Experimental data: PubChem BioAssay AID1159580 (chemical genetic matrix, 2015)
Several values for one entry are separate records, joined by “and”; a condition that tells them apart may be missing. Identical values can stand only once. The whole screen tested about 5,500 compounds, of which about 2,000 (36%) were called active. Another 18% or so got no clear call; they are omitted. Rule as the data show it: active = normalized growth mostly below about 0.91 (no sharp cut-off); inconclusive = no clear call, values can overlap the other calls; inactive = mostly above about 0.92. Some of the results follow.

Assay: chemical genetic growth profiling, strain panel (AID 1159580);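 also: tested at 20 µM; growth read once vehicle control cultures reached saturation at 30 °C; 1 = growth at the plate median or of vehicle wells; lower values mean less growth of the strain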
Details: S. cerevisiae deletion strains, growth OD

Measured: normalized growth

O=C(/C=C/c1ccccc1)c1ccc(O[C@@H]2O[C@H](CO)[C@@H](O)[C@H](O)[C@H]2O)cc1O
active: locus YBL061C, strain skt5, active compounds read low 0.886 | locus YBR023C, strain chs3, active compounds read low 0.912 | locus YBR231C, strain swc5, active compounds read low 0.899 | locus YCL029C, strain bik1, active compounds read low 0.889 | locus YCL061C, strain MRC1, active compounds read low 0.919 | locus YDL185W, strain tfp1, active compounds read low 0.885 | locus YDL192W, strain arf1, active compounds read low 0.829 | locus YDR001C, strain nth1, active compounds read low 0.916 | locus YDR101C, strain arx1, active compounds read low 0.892 | locus YDR159W, strain sac3, active compounds read low 0.855 | locus YDR297W, strain sur2, active compounds read low 0.921 | locus YDR318W, strain mcm21, active compounds read low 0.892 | locus YDR388W, active compounds read low 0.877 | locus YDR502C, strain sam2, active compounds read low 0.882 | locus YEL061C, strain CIN8, active compounds read low 0.918 | locus YER016W, strain bim1, active compounds read low 0.921 | locus YER110C, active compounds read low 0.869 | locus YER155C, strain BEM2 (second series), active compounds read low 0.853 | locus YER155C, strain BEM2, active compounds read low 0.912 | locus YER167W, strain BCK2, active compounds read low 0.9 | locus YGL086W, strain mad1, active compounds read low 0.885 | locus YGL173C, strain kem1, active compounds read low 0.899 | locus YGL240W, strain doc1, active compounds read low 0.853 | locus YGL253W, strain hxk2, active compounds read low 0.902 | locus YGR135W, strain pre9, active compounds read low 0.886 | locus YHR079C, strain IRE1 (second series), active compounds read low 0.886 | locus YHR094C, strain hxt1, active compounds read low 0.888 | locus YHR129C, strain ARP1, active compounds read low 0.91 | locus YHR200W, strain rpn10, active compounds read low 0.873 | locus YIL125W, strain kgd1, active compounds read low 0.895 | locus YIR030C, strain dcg1, active compounds read low 0.881 | locus YJL134W, strain LCB3, active compounds read low 0.917 | locus YJL164C, strain tpk1, active compounds read low 0.91 | locus YJL168C, strain set2, active compounds read low 0.888 | locus YKL068W, active compounds read low 0.905 | locus YKL085W, strain MDH1 (second series), active compounds read low 0.902 | locus YKL085W, strain MDH1, active compounds read low 0.902 | locus YKR001C, strain vps1, active compounds read low 0.819 | locus YLL001W, strain dnm1, active compounds read low 0.896 | locus YLL026W, active compounds read low 0.924 | locus YLR102C, strain apc9, active compounds read low 0.891 | locus YLR268W, strain sec22, active compounds read low 0.88 | locus YLR330W, strain CHS5, active compounds read low 0.904 | locus YLR342W, strain FKS1 (second series), active compounds read low 0.767 | locus YLR342W, strain FKS1, active compounds read low 0.865 | locus YLR370C, strain arc18, active compounds read low 0.91 | locus YLR371W, strain rom2, active compounds read low 0.756 | locus YLR384C, strain iki3, active compounds read low 0.907 | locus YLR418C, strain cdc73, active compounds read low 0.739 | locus YML016C, strain PPZ1, active compounds read low 0.909 | locus YML124C, strain tub3, active compounds read low 0.897 | locus YMR078C, strain ctf18, active compounds read low 0.9 | locus YMR129W, active compounds read low 0.91 | locus YMR223W, strain ubp8, active compounds read low 0.877 | locus YNL250W, strain rad50, active compounds read low 0.892 | locus YNL271C, strain bni1, active compounds read low 0.858 | locus YNL298W, strain CLA4, active compounds read low 0.884 | locus YNL307C, strain MCK1, active compounds read low 0.887 | locus YOL147C, strain pex11, active compounds read low 0.903 | locus YOR069W, strain VPS5, active compounds read low 0.917 | locus YOR083W, strain WHI5, active compounds read low 0.859 | locus YOR136W, strain idh2, active compounds read low 0.912 | locus YOR144C, strain elg1, active compounds read low 0.886 | locus YOR184W, strain ser1, active compounds read low 0.864 | locus YOR265W, strain rbl2, active compounds read low 0.926 | locus YOR316C, strain cot1, active compounds read low 0.9 | locus YPL078C, strain atp4, active compounds read low 0.891 | locus YPL106C, strain sse1, active compounds read low 0.811 | locus YPL241C, strain CIN2, active compounds read low 0.916 | locus YPR119W, strain clb2, active compounds read low 0.885 | locus YPR141C, strain kar3, active compounds read low 0.877 | locus YPR163C, strain tif3, active compounds read low 0.899 | locus YPR167C, strain met16, active compounds read low 0.916 | strain wtn01, active compounds read low 0.859
inactive: locus YAL021C, strain ccr4, active compounds read low 0.97 | locus YAL026C, strain drs2, active compounds read low 0.923 | locus YAL030W, strain snc1, active compounds read low 0.933 | locus YBR009C, strain hhf1, active compounds read low 0.935 | locus YBR021W, strain FUR4, active compounds read low 0.883 | locus YBR171W, strain sec66, active compounds read low 0.914 | locus YBR229C, strain ROT2, active compounds read low 0.922 | locus YBR279W, strain paf1, active compounds read low 0.96 | locus YCL011C, strain gbp2, active compounds read low 0.938 | locus YCL016C, strain dcc1, active compounds read low 0.925 | locus YCL069W, strain vba3, active compounds read low 0.96 | locus YCR088W, strain abp1, active compounds read low 0.923 | locus YDL005C, strain med2, active compounds read low 0.955 | locus YDL035C, strain GPR1, active compounds read low 0.926 | locus YDL040C, strain nat1, active compounds read low 0.937 | locus YDL074C, strain BRE1, active compounds read low 0.861 | locus YDL101C, strain DUN1, active compounds read low 0.943 | locus YDR069C, strain doa4, active compounds read low 0.974 | locus YDR137W, strain rgp1, active compounds read low 0.947 | locus YDR162C, strain NBP2, active compounds read low 0.944 | locus YDR195W, strain ref2 1 | locus YDR334W, strain swr1, active compounds read low 0.95 | locus YDR335W, strain msn5, active compounds read low 0.938 | locus YDR392W, strain spt3, active compounds read low 0.787 | locus YEL003W, strain gim4, active compounds read low 0.931 | locus YEL037C, strain rad23, active compounds read low 0.945 | locus YEL061C, strain CIN8 (second series), active compounds read low 0.928 | locus YER015W, strain faa2, active compounds read low 0.938 | locus YER111C, strain swi4, active compounds read low 0.935 | locus YFR010W, strain ubp6, active compounds read low 0.951 | locus YGL078C, strain dbp3, active compounds read low 0.948 | locus YGL167C, strain pmr1, active compounds read low 0.947 | locus YGL227W, strain vid30, active compounds read low 0.932 | locus YGL248W, strain PDE1, active compounds read low 0.936 | locus YGR252W, strain gcn5, active compounds read low 0.79 | locus YHR013C, strain ard1, active compounds read low 0.941 | locus YHR027C, strain rpn1, active compounds read low 0.957 | locus YHR030C, strain SLT2, active compounds read low 0.922 and 0.953 | locus YHR079C, strain IRE1, active compounds read low 0.918 | locus YHR142W, strain chs7, active compounds read low 0.882 | locus YIL066C, strain RNR3, active compounds read low 0.906 | locus YIL073C, strain SPO22, active compounds read low 0.956 | locus YJL092W, strain hpr5, active compounds read low 0.926 | locus YJL095W, strain BCK1 (second series), active compounds read low 0.944 | locus YJL095W, strain BCK1, active compounds read low 0.923 and 0.945 | locus YJL115W, strain asf1, active compounds read low 0.941 | locus YJL129C, strain trk1, active compounds read low 0.897 | locus YJL154C, strain vps35, active compounds read low 0.942 | locus YJL166W, strain qcr8, active compounds read low 0.928 | locus YJL187C, strain SWE1 (second series), active compounds read low 0.93 | locus YJL187C, strain SWE1, active compounds read low 0.95 | locus YJR043C, strain POL32, active compounds read low 0.893 | locus YJR066W, strain TOR1, active compounds read low 0.857 | locus YJR075W, strain HOC1, active compounds read low 0.913 | locus YKL009W, strain mrt4, active compounds read low 0.906 | locus YKL160W, strain elf1, active compounds read low 0.911 | locus YKL190W, strain CNB1, active compounds read low 0.934 | locus YKR026C, strain gcn3, active compounds read low 0.933 | locus YKR091W, strain srl3, active compounds read low 0.938 | locus YLL041C, strain sdh2, active compounds read low 0.937 | locus YLR027C, strain aat2, active compounds read low 0.937 | locus YLR039C, strain RIC1, active compounds read low 0.918 | locus YLR058C, strain SHM2, active compounds read low 0.93 | locus YLR113W, strain HOG1, active compounds read low 0.937 | locus YLR221C, strain rsa3, active compounds read low 0.934 | locus YLR258W, strain gsy2, active compounds read low 0.916 | locus YLR262C, strain YPT6 (second series), active compounds read low 0.911 | locus YLR262C, strain YPT6, active compounds read low 0.949 | locus YLR320W, strain mms22, active compounds read low 0.894 | locus YLR357W, strain rsc2, active compounds read low 0.929 | locus YML032C, strain rad52, active compounds read low 0.916 | locus YML120C, strain ndi1, active compounds read low 0.933 | locus YMR058W, strain fet3, active compounds read low 0.931 | locus YMR125W, strain sto1, active compounds read low 0.938 | locus YMR205C, strain PFK2, active compounds read low 0.922 | locus YMR231W, strain pep5, active compounds read low 0.947 | locus YMR307W, strain GAS1, active compounds read low 0.692 | locus YNL067W, strain RPL9B, active compounds read low 0.945 | locus YNL071W, strain lat1, active compounds read low 0.942 | locus YNL183C, strain NPR1, active compounds read low 0.911 | locus YNL209W, strain ssb2, active compounds read low 0.937 | locus YNL233W, strain BNI4, active compounds read low 0.877 | locus YNL248C, strain rpa49, active compounds read low 0.896 | locus YNL322C, strain KRE1 (second series), active compounds read low 0.921 | locus YNL322C, strain KRE1, active compounds read low 0.936 | locus YNR049C, strain mso1, active compounds read low 0.919 | locus YNR052C, strain pop2, active compounds read low 0.92 | locus YOL006C, strain TOP1, active compounds read low 0.879 | locus YOL012C, strain htz1 1.32 | locus YOR001W, strain rrp6, active compounds read low 0.953 | locus YOR061W, strain CKA2, active compounds read low 0.933 | locus YOR070C, strain gyp1, active compounds read low 0.93 | locus YOR080W, strain dia2, active compounds read low 0.948 | locus YOR106W, strain vam3, active compounds read low 0.9 | locus YOR231W, strain MKK1, active compounds read low 0.952 | locus YOR270C, strain vph1, active compounds read low 0.925 | locus YOR290C, strain snf2, active compounds read low 0.941 | locus YPL051W, strain arl3, active compounds read low 0.931 | locus YPL055C, strain LGE1, active compounds read low 0.901 | locus YPL240C, strain hsp82, active compounds read low 0.932 | locus YPL256C, strain CLN2, active compounds read low 0.889
